PubChem BioAssay (Tox21)
Results filed as inconclusive are left out. Where a call stands in place of a potency, no number is given. Values without a mark were called inactive. Calls of active or inactive are those of the source. Unless noted, calls follow the shape of the full dose curve.

system: not listed separately; assay: qHTS assay to identify small molecule agonists of the estrogen receptor alpha (ER-alpha) signaling pathway in the presence of an antagonist - cell viability counter screen (AID 1259386; active = well fitted cell-killing curve with a large enough effect in the repeat runs;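 also: cells exposed to compounds for 22 h at 37 °C before the viability read; nearly all actives have a fitted effect of over 30% in size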); settings: VM7Luc4E2 viability, CellTiter-Fluor fluorescence, 22 h; series mostly up to 92.4 µM; activity change, negative = cytotoxicity: at the top concentration
Method in brief: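 Fluorescent CellTiter-Fluor viability signal from VM7Luc4E2 cells, with the reagent added during the final hour of a 22hr compound exposure at 37C in the presence of 10.0nM ICI-182,780.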

SMILES | Potency | activity change, negative = cytotoxicity
C=C(CC(=O)O)C(=O)O | inactive | –
NC(N)=S | inactive | –
Brc1ccc(Oc2ccc(Br)cc2)cc1 | inactive | –
OCCOCCOCCOCCOCCO | inactive | –
C=CC(C)(C)C | inactive | –
Cc1ccc(C)c(S(=O)(=O)O)c1 | inactive | –
CC(=O)Nc1ccc(CC(=O)O)cc1 | inactive | –
NC1CCCCC1N (centres undefined) | inactive | –
Cc1nnc(NS(=O)(=O)c2ccc(N)cc2)s1 | inactive | –
CCCCCCCCCCCCCC(=O)O | inactive | –
Clc1cccc(Cl)c1NC1=NCCN1 | – | -0.364% [at 42.5 µM]
O=Cc1ccc(CO)o1 | inactive | –
CC(C)(CO)CO | inactive | –
O=c1n(CCCN2CCN(c3cccc(Cl)c3)CC2)nc2ccccn12 | inactive | –
COc1ccccc1[N+](=O)[O-] | inactive | –
CCCCC(=O)O | inactive | –
N#CCC(=O)O | inactive | –
Cc1ncc(CO)c(CO)c1O | inactive | –

target: Progesterone receptor (Homo sapiens) (UniProt P06401); assay: qHTS assay to identify small molecule agonists of the progesterone receptor (PR) signaling pathway (AID 1346784); settings: PR-UAS-bla HEK293T, beta-lactamase FRET ratio, 16 h; series mostly up to 92.4 µM; activation: at the top concentration; also: nearly all actives have a fitted effect of over 30% in size
Sequence (P06401 whole entry, looked up): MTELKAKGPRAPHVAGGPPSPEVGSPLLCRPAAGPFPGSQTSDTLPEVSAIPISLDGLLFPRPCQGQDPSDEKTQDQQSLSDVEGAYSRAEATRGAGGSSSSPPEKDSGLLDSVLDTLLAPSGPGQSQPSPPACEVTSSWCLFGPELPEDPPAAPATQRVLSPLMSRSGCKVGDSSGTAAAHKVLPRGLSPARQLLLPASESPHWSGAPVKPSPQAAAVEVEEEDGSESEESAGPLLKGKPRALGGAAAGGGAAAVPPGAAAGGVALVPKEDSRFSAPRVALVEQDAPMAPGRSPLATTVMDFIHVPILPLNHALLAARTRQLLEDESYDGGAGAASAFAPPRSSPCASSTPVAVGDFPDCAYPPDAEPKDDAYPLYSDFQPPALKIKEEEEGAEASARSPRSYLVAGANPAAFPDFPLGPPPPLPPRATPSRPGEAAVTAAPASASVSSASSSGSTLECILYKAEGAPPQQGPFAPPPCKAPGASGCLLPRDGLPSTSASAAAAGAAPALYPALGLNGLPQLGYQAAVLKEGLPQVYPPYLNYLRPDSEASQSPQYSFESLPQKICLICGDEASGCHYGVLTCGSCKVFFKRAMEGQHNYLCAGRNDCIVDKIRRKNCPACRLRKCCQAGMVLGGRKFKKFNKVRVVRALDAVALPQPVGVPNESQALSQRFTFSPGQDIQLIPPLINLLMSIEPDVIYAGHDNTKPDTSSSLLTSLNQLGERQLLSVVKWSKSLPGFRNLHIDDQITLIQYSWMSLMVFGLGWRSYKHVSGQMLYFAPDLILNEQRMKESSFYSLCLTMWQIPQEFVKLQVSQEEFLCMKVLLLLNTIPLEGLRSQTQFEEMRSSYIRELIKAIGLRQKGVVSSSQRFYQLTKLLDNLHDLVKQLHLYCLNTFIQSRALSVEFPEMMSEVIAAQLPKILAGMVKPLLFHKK
Method in brief: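 Using charcoal-stripped serum (2%) to limit endogenous steroids, PR-UAS-bla HEK 293T cells received compounds for 16 hr at 37C after 6 hr plating; beta-lactamase FRET fluorescence was recorded following 2 hr substrate loading at room temperature.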

SMILES | Potency | activation [%]
O=C1CCCCCCCCCCC1 | inactive | –
CN1Cc2c(N)cccc2C(c2ccccc2)C1 (centres undefined) | inactive | –
COCN(COC)c1nc(N(COC)COC)nc(N(COC)COC)n1 | inactive | –
CC/C(C)=N/O | inactive | –
CC(=O)OCCC(C)C | inactive | –
C=C1C[C@]23C[C@@]1(O)CC[C@H]2[C@@]12C=C[C@H](O)[C@@](C)(C(=O)O1)[C@H]2[C@@H]3C(=O)O | inactive | –
COc1ccc2cc3[n+](cc2c1OC)CCc1cc2c(cc1-3)OCO2 | inactive | –
CC1=CC(=O)CC(C)(C)C1 | – | 3.47
CC(O)CNCC(C)O (centres undefined) | inactive | –
CCCCCCC(=O)O | inactive | –
Cc1ccncc1 | inactive | –
CN1CCCC1=O | inactive | –
O=C1O[C@H]([C@H](O)CO)C(O)=C1O | inactive | –
CC/C=C(\C(=O)N[C@@H]1C(=O)N2C(C(=O)OCOC(=O)C(C)(C)C)=C(COC(N)=O)CS[C@H]12)c1csc(N)n1 | inactive | –
CCOC(=O)CC(=O)OCC | inactive | –
COc1cc(NC(=O)CC(C)=O)c(OC)cc1Cl | inactive | –
O=[N+]([O-])c1cc(C(F)(F)F)ccc1Cl | inactive | –
NCCNCCNCCN | inactive | –
CCCCC(CC)COC(=O)c1ccc(C(=O)OCC(CC)CCCC)cc1 (centres undefined) | inactive | –

SMILES | Potency | activation [%]
CC1(C)[C@@H](O[C@H]2O[C@H](C(=O)O)[C@@H](O)[C@H](O)[C@H]2O[C@@H]2O[C@H](C(=O)O)[C@@H](O)[C@H](O)[C@H]2O)CC[C@]2(C)[C@H]3C(=O)C=C4[C@@H]5C[C@@](C)(C(=O)O)CC[C@]5(C)CC[C@@]4(C)[C@]3(C)CC[C@@H]12 | inactive | –
C=C(CC(=O)O)C(=O)O | inactive | –
NC(N)=S | inactive | –
Brc1ccc(Oc2ccc(Br)cc2)cc1 | inactive | –
OCCOCCOCCOCCOCCO | inactive | –
C=CC(C)(C)C | inactive | –
Cc1ccc(C)c(S(=O)(=O)O)c1 | inactive | –
CC(=O)Nc1ccc(CC(=O)O)cc1 | inactive | –
NC1CCCCC1N (centres undefined) | – | -1.04
Cc1nnc(NS(=O)(=O)c2ccc(N)cc2)s1 | inactive | –
CCCCCCCCCCCCCC(=O)O | inactive | –
Clc1cccc(Cl)c1NC1=NCCN1 | inactive | –
O=Cc1ccc(CO)o1 | – | -0.242
CC(C)(CO)CO | – | -0.335
O=c1n(CCCN2CCN(c3cccc(Cl)c3)CC2)nc2ccccn12 | inactive | –
COc1ccccc1[N+](=O)[O-] | inactive | –
CCCCC(=O)O | inactive | –
N#CCC(=O)O | inactive | –
Cc1ncc(CO)c(CO)c1O | inactive | –

target: Progesterone receptor (Homo sapiens) (UniProt P06401); assay: qHTS assay to identify small molecule antagonists of the progesterone receptor (PR) signaling pathway (AID 1346795; active = well fitted inhibition curve with a large enough effect in the signal ratio in the repeat runs, not every such curve was filed as active; the % refers to the signal ratio); settings: PR-UAS-bla HEK293T, beta-lactamase FRET ratio, 16 h; series mostly up to 92.4 µM; activity change, negative = inhibition: at the top concentration
Method in brief: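 Inhibition of R5020-induced (1 nM final) beta-lactamase reporter signal in PR-UAS-bla HEK293T cells was scored by FRET fluorescence after overnight (16 hr) compound treatment.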

SMILES | Potency | activity change, negative = inhibition
O=C1CCCCCCCCCCC1 | inactive | –
CN1Cc2c(N)cccc2C(c2ccccc2)C1 (centres undefined) | – | -14% [at 42.5 µM]
COCN(COC)c1nc(N(COC)COC)nc(N(COC)COC)n1 | inactive | –
CC/C(C)=N/O | inactive | –
CC(=O)OCCC(C)C | inactive | –
C=C1C[C@]23C[C@@]1(O)CC[C@H]2[C@@]12C=C[C@H](O)[C@@](C)(C(=O)O1)[C@H]2[C@@H]3C(=O)O | inactive | –
COc1ccc2cc3[n+](cc2c1OC)CCc1cc2c(cc1-3)OCO2 | inactive | –
CC1=CC(=O)CC(C)(C)C1 | – | 12.1%
CC(O)CNCC(C)O (centres undefined) | inactive | –
CCCCCCC(=O)O | inactive | –
Cc1ccncc1 | – | 8.87%
CN1CCCC1=O | inactive | –
O=C1O[C@H]([C@H](O)CO)C(O)=C1O | inactive | –
CC/C=C(\C(=O)N[C@@H]1C(=O)N2C(C(=O)OCOC(=O)C(C)(C)C)=C(COC(N)=O)CS[C@H]12)c1csc(N)n1 | inactive | –
CCOC(=O)CC(=O)OCC | inactive | –
COc1cc(NC(=O)CC(C)=O)c(OC)cc1Cl | inactive | –
O=[N+]([O-])c1cc(C(F)(F)F)ccc1Cl | inactive | –
NCCNCCNCCN | inactive | –
CCCCC(CC)COC(=O)c1ccc(C(=O)OCC(CC)CCCC)cc1 (centres undefined) | inactive | –

SMILES | Potency | activity change, negative = inhibition
CC1(C)[C@@H](O[C@H]2O[C@H](C(=O)O)[C@@H](O)[C@H](O)[C@H]2O[C@@H]2O[C@H](C(=O)O)[C@@H](O)[C@H](O)[C@H]2O)CC[C@]2(C)[C@H]3C(=O)C=C4[C@@H]5C[C@@](C)(C(=O)O)CC[C@]5(C)CC[C@@]4(C)[C@]3(C)CC[C@@H]12 | inactive | –
C=C(CC(=O)O)C(=O)O | inactive | –
NC(N)=S | inactive | –
Brc1ccc(Oc2ccc(Br)cc2)cc1 | inactive | –
OCCOCCOCCOCCOCCO | inactive | –
C=CC(C)(C)C | inactive | –
Cc1ccc(C)c(S(=O)(=O)O)c1 | inactive | –
CC(=O)Nc1ccc(CC(=O)O)cc1 | – | 0.815% [at 42.5 µM]
NC1CCCCC1N (centres undefined) | inactive | –
Cc1nnc(NS(=O)(=O)c2ccc(N)cc2)s1 | inactive | –
CCCCCCCCCCCCCC(=O)O | inactive | –
Clc1cccc(Cl)c1NC1=NCCN1 | inactive | –
O=Cc1ccc(CO)o1 | inactive | –
CC(C)(CO)CO | inactive | –
O=c1n(CCCN2CCN(c3cccc(Cl)c3)CC2)nc2ccccn12 | – | -16.7% [at 42.5 µM]
COc1ccccc1[N+](=O)[O-] | inactive | –
CCCCC(=O)O | inactive | –
N#CCC(=O)O | inactive | –
Cc1ncc(CO)c(CO)c1O | inactive | –
